The panel holds about 79,000 compounds, 15% with a hit somewhere; the sample as a whole holds those more often. A number with no mark means an inactive call. The source made the active and inactive calls. Cut-off read from the data, not from the text of the source: active = growth inhibition above about 70%; inactive = the rest.
Columns and labels:
[1] = NCI Yeast Anticancer Drug Screen. Data for the rad50 strain (AID 155);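 note: 0% = growth of vehicle-only cultures of the same strain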; conditions: S. cerevisiae rad50 strain growth inhibition; at 50.0 µM; stronger effect = higher value
Summary of the method: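 Growth of the mutant yeast was measured after compound exposure and referenced to vehicle-treated cultures.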

[2] = NCI Yeast Anticancer Drug Screen. Data for the mec2-1 strain (AID 157); conditions: S. cerevisiae mec2-1 strain, at 50.0 µM, stronger effect = higher value
Summary of the method: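 Mutant yeast (mec2-1) grown with compound; growth inhibition relative to vehicle control reported.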

[3] = NCI Yeast Anticancer Drug Screen. Data for the sgs1 mgt1 strain (AID 161);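 note: 0% = growth of cultures given vehicle only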; conditions: S. cerevisiae sgs1 mgt1 strain, at 50.0 µM, stronger effect = higher value
Summary of the method: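 Yeast cells carrying a defined DNA-repair defect were exposed to test compounds. Growth inhibition was measured relative to vehicle-treated controls.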

[4] = NCI Yeast Anticancer Drug Screen. Data for the cln2 rad14 strain (AID 165);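 note: 0% = growth equal to vehicle treated cultures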; conditions: S. cerevisiae cln2 rad14 strain, at 50.0 µM, stronger effect = higher value
Summary of the method: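 Readout is yeast growth inhibition versus vehicle-treated controls, using a strain with cln2 and rad14 alterations exposed to compound.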

[5] = NCI Yeast Anticancer Drug Screen. Data for the bub3 strain (AID 167); conditions: S. cerevisiae bub3 mutant strain, at 50.0 µM, stronger effect = higher value
Summary of the method: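 Whole-cell yeast assay. The mutant strain was incubated with compounds, and growth inhibition was determined by comparison with vehicle-treated cells.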

[6] = NCI Yeast Anticancer Drug Screen. Data for the mlh1 rad18 strain (AID 175); conditions: S. cerevisiae mlh1 rad18 strain growth inhibition; at 50.0 µM; stronger effect = higher value
Summary of the method: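 Genetically defined yeast (DNA repair-deficient) exposed to compounds; growth inhibition determined relative to vehicle.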

SMILES	growth inhibition [1]	growth inhibition [2]	growth inhibition [3]	growth inhibition [4]	growth inhibition [5]	growth inhibition [6]
O=C(C[n+]1ccccc1)C1CCCC2CC3CCCCC3CC21 (stereo unspecified)	1.9%	18.3%	29.9%	13.8%	22.1%	37.6%
Cc1ccc(NC(=O)C(=O)C2C(=O)NC(=O)NC2=O)c(C)c1	13.9%	9.75%	5.75%	11.2%	15.9%	17.6%
CCc1cc(C)cc2[n+]1CC=C2C	6.45%	5.1%	6.85%	21.7%	-0.7%	14.5%
Cc1c(Cl)cc([N+](=O)[O-])c(O)c1[N+](=O)[O-]	6.1%	-1.45%	5%	30.7%	26.1%	7.85%
NNC(=O)NNC(=O)NN	-5.95%	-3.1%	-12.3%	1.65%	-8.25%	9.9%
NC(=O)Nc1ccc([As](O)O)cc1	11.3%	-2.4%	-0.45%	11.8%	-20%	15%
O=C(O)C(Cl)C(=O)O	-4.4%	-7.8%	9%	-26.4%	-0.35%	-13.9%
NC1CN2CCC1CC2 (stereo unspecified)	9.35%	-7.65%	-14.6%	11.8%	-8.55%	1.15%
Cc1ccc(N2C(=O)C3C(C2=O)C2(Cl)C(Cl)=C(Cl)C3(Cl)C2(Cl)Cl)cc1Cl (stereo unspecified)	-1.25%	3.25%	-1.1%	-36.1%	2.65%	9.5%
C[CH2][Sn](/[CH]=C\CO)([CH2]C)[CH2]C	63%	77.8% (active)	85.2% (active)	43.8%	93.6% (active)	94.6% (active)
[Se]=[Hf]=[Se]	1.35%	-24.7%	-28.7%	-8.6%	-11.8%	-26.6%
O=c1ccc(=O)[nH][nH]1.[Mn]	2.05%	4.5%	-13.6%	17.1%	7.2%	-1.7%
COc1cc2c(c(OC)c1O)-c1ccc(OC)c(=O)cc1[C@@H](NC(=O)C(F)(F)F)CC2	14.5%	28.3%	-3.25%	15.7%	7.9%	11.3%
CP(C)CC[PH+](CC[PH+](C)C)CC[PH+](C)C.[C-]#[O+].[C-]#[O+].[W]	-1.25%	-6.35%	-13.1%	24.4%	-0.45%	-0.9%
Cc1ccc(C[N+](C)(C)C)cc1	10.6%	-17.6%	6.7%	12.1%	-10.1%	4.5%
COC(=O)C1=COC(C)[C@H]2CN3CCc4c([nH]c5cc(OC)ccc45)C3CC12 (stereo partly specified)	-0.6%	-9.95%	-7.65%	0.9%	-12.8%	-9.1%
CC(C)(C(=O)c1ccccc1)N1CC1	-0.65%	2.8%	-4.75%	-10.6%	-23.6%	-8.25%
C#CC(=O)[O][Sn]([c]1ccccc1)([c]1ccccc1)[c]1ccccc1	99% (active)	99.1% (active)	99.3% (active)	99.2% (active)	98.9% (active)	99% (active)
CCCCCCCC(=O)[O][Pb]([CH2]C)([CH2]C)[CH2]C	-7.8%	-29.2%	1.95%	-1.5%	0%	-21.3%
CC1=CC(=O)CCC12CCOC2=O (stereo unspecified)	-54.1%	-20.1%	-21.3%	-40.6%	-13.2%	-7.55%
COc1ccc2c(c1OC(C)=O)-c1cc(OC(C)=O)cc3c1C(C2)N(C(=O)CN(CCCl)CCCl)CC3 (stereo unspecified)	-6.4%	-6%	-1.95%	-13%	-0.05%	-6.6%

SMILES	growth inhibition [1]	growth inhibition [2]	growth inhibition [3]	growth inhibition [4]	growth inhibition [5]	growth inhibition [6]
C#CC(C)N1CCC2(CC1)C(=O)NCN2c1ccccc1 (stereo unspecified)	-19.3%	-6.1%	-15.7%	-2.85%	-4.05%	0.65%
CC1CCCCN1 (stereo unspecified)	5.35%	-1%	-9.85%	10.2%	13.5%	2.85%
CC(=O)Nc1ccc([N+](=O)[O-])c(C(F)(F)F)c1	-4.2%	-6.4%	9.05%	13.1%	-3.9%	6.05%
O=C(CCBr)Nc1ccc(Cl)cc1C(=O)c1ccccc1	6.65%	5.5%	10.2%	-2%	54.8%	-5.95%
O=C(NCC(O)CO)c1c([N+](=O)[O-])ccc(N(CCCl)CCCl)c1[N+](=O)[O-] (stereo unspecified)	-11.2%	-9.85%	-0.45%	1.45%	-19.1%	21%
CN(C)P1(=O)OCC(C(C)(C)C)CN1c1ccccc1 (stereo unspecified)	-6.6%	2.95%	-2.8%	-22.2%	-12.9%	-14.3%
Cc1ccc(P(=S)(c2ccccc2)c2ccccc2)c2ccccc12	9.9%	0.45%	-1.5%	10.6%	20%	-4.25%
CCOC(=O)P(=O)(OCC)OCC	6.9%	-37.2%	-11%	-1.2%	4.95%	-1.1%
CN(C)CC1C(O)C2CCN1CC2 (stereo unspecified)	3.95%	9.3%	-3.1%	-5.3%	-5.5%	-1.85%
CC(=O)CC(C)=O.CC(=O)CC(C)=O.[O]=[V]	-60.2%	-58%	-57.8%	-153%	-54.6%	-53.2%
CC(=O)OC(C[N+](=O)[O-])C(Cl)(Cl)Cl (stereo unspecified)	5.7%	3.25%	2.25%	-0.7%	8.4%	2.95%
O=P(N1CCNCC1)(N1CCNCC1)N1CCNCC1	-20.1%	-11.8%	-1.35%	-42.5%	5.45%	-20.2%
CCOS(=O)(=O)c1ccc(C)cc1	13.8%	8.25%	3.35%	-0.95%	8.45%	-5.2%
COc1c2occc2c(CCl)c2ccc(=O)oc12	26.6%	11.2%	14.3%	24.4%	5.8%	28.1%
CCOC(=O)C1C(=O)NC2CCC(=O)CC21c1ccc2c(c1)OCO2 (stereo unspecified)	10.7%	-9.5%	-1.8%	-3.55%	23.9%	11.2%
CC(C)CCN(CCc1ccccc1[N+](=O)[O-])CCC(C)C	12.1%	-7.45%	-8.7%	-36.9%	44.1%	38.6%
Clc1ccc([C@H]2N[C@@H]2c2ccccn2)cc1	11.2%	16.1%	13.7%	-8.45%	9.15%	-5.55%
O=[C-]C(F)(F)F.[C-]#[O+].[C-]#[O+].[C-]#[O+].[Mo].[c-]1[c-][c-][cH-][c-]1	5.2%	13.3%	0.8%	25.9%	21.4%	7.05%
CCCC(=O)[O-].CCCC(=O)[O-].N.N.N.N.[Co+3].[O-][Cl+3]([O-])([O-])[O-]	-5.15%	-0.75%	-48%	12.3%	-5.1%	-12.6%
CC(=O)[C-](Br)C(C)=O.CC(=O)[C-](Br)C(C)=O.CC(=O)[C-](Br)C(C)=O.[Ru+3]	1.05%	1%	-15.9%	-15.1%	17.8%	14.5%

— PubChem BioAssay (NCI)
